Assay outcomes as filed in PubChem.
Hits are enriched below; roughly 11% of the tested compounds scored in any of these assays.
PNC inhibitor = blocks assembly of the perinucleolar compartment | 140,000 compounds, 3.1% hits | PC3M PTB-GFP, PNC prevalence imaging, 16 h; stronger effect = lower value | activity change (PNC), negative = inhibition, % at 10 µM | AID 2417;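 active = readout at or below -70, meaning at least 70% loss of cells showing the perinucleolar compartment, a nuclear body marking cancer cells; inconclusive = readout between -30 and a set limit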
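PC3M cells stably expressing PTB-GFP, 750–1000 cells/well, treated 16 h at 37 °C with compound (23 nl of library stock), in duplicate. After paraformaldehyde fixation and Hoechst stain, imaged at 20x; PNC prevalence scored by image analysis.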
ALDH1A1 block = inhibitors of human aldehyde dehydrogenase 1A1. Purified ALDH1A1, NADH fluorescence, propionaldehyde substrate. 220,000 compounds, 7.3% hits. P00352. Potency, µM (titrated, usually from 75.3 µM), hits mostly inhibitors
Target sequence (P00352 whole entry, looked up): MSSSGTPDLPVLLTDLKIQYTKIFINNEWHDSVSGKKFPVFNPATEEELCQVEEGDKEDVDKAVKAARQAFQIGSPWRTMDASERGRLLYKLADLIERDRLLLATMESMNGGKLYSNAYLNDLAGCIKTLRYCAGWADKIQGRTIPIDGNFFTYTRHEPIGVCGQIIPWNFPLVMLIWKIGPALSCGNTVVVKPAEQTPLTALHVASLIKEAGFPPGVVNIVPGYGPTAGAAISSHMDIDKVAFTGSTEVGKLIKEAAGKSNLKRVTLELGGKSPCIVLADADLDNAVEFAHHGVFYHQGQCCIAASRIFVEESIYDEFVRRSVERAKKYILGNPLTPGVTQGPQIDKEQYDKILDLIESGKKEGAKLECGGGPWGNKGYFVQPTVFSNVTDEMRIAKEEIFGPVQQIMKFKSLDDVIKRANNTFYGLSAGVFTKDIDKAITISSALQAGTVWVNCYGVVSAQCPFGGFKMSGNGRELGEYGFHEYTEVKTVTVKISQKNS
HPGD inh = blocks human HPGD enzyme activity. P15428. purified HPGD, NADH fluorescence kinetic, PGE2 substrate. Potency, µM, usual class: inhibitors. 150,000 compounds, 4.3% hits. AID 894
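20 nM HPGD preincubated 15 min at room temperature with compound in 50 mM Tris-HCl pH 8, 0.01% Tween 20. Started with 1 mM NAD+ and 30 uM prostaglandin E2; NADH fluorescence (360/450 nm) read 5 times over 30-s intervals, last minus first.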
Of the large screens only hits and unclear results are named; the others gave an inactive call. Unless noted, calls follow the shape of the dose curve; as a rule, active = well fitted inhibition curve with a large enough effect (not every such curve was filed as active); inconclusive = small, poorly fitted or top-dose-only effect, or another doubt; inactive = no such curve, though single readings can be large or run the other way.

Cc1ccc(C(=O)N/N=C/c2cc(C)n(-c3ccc(Br)cc3)c2C)cc1[N+](=O)[O-]	ALDH1A1 block 10µM, HPGD inh inconclusive
COc1ccc(Cn2nnnc2C(c2cccs2)N2CCCCCC2)cc1 (centres undefined)	ALDH1A1 block 12.6µM
COC(=O)Cc1c(C(=O)OC)nnn1-c1ccc(OC(F)(F)F)cc1	none (no result: PNC inhibitor, HPGD inh)
Oc1ccc(/C=N/NC(=S)NC2CC3CCC2C3)cc1 (centres undefined)	ALDH1A1 block 7.1µM (no result: PNC inhibitor, HPGD inh)
COc1ccc(-c2[nH]ncc2CN2CCC(C(=O)c3ccc(F)cc3)CC2)cc1	none (no result: PNC inhibitor, HPGD inh)
CC1C=C[C@@H]2[C@H](C1)C(=O)N(Cc1ccccc1)[C@H]2c1ccccc1Br (some centres undefined)	ALDH1A1 block inconclusive (no result: PNC inhibitor)
C[C@@](O)(CNS(=O)(=O)c1ccccc1)c1ccccc1	none (no result: PNC inhibitor)
CCC1CCCCN1C(=O)COc1cc(=O)n(C)c2ccccc12 (centres undefined)	ALDH1A1 block inconclusive, HPGD inh inconclusive
Cc1ccc(-n2cc(-c3ccccc3)[nH]c2=O)cc1F	ALDH1A1 block 20µM
COc1ccccc1-c1n[nH]c(=S)n1N	none (no result: PNC inhibitor, HPGD inh)
O=C(O)c1ccc(NCCc2ccc(Cl)cc2)c([N+](=O)[O-])c1	none (no result: PNC inhibitor, HPGD inh)
Cc1ccc(S(=O)(=O)NNC(=O)c2cccc(O)c2)cc1	none (no result: PNC inhibitor, HPGD inh)
CCC(C)(C)n1nnnc1C(c1ccc2ncccc2c1)N1CCN(c2nc3ccccc3s2)CC1 (centres undefined)	PNC inhibitor -86
COc1cccc(/C(C#N)=C/c2c(-c3ccc(Cl)cc3)nc3c(C)cccn23)c1	PNC inhibitor -99
Cc1noc(C)c1C(=O)N1CCC[C@@]2(CCN(Cc3ccc(C#N)cc3)C2)C1	none (no result: PNC inhibitor)
Cc1ccc(Cl)cc1NC(=O)N(C)CCO	none (no result: PNC inhibitor, HPGD inh)
COC(=O)c1cc(OC)c(OC)cc1NC(=O)c1ccccc1C	none (no result: PNC inhibitor, HPGD inh)
O=C(NC(=S)Nc1ccccc1O)c1ccccc1Cl	none (no result: PNC inhibitor, HPGD inh)
C/C1=C2N=C(/C=C3N=C(/C(C)=C4\[N-]C(C)(C5N=C1C(C)(CCC(=O)NCC(C)OP(=O)([O-])O[C@H]1C(O)C(n6cnc7cc(C)c(C)cc76)O[C@@H]1CO)C5CC(N)=O)C(C)(CC(N)=O)C4CCC(N)=O)C(C)(CC(N)=O)C\3CCC(N)=O)C(C)(C)C/2CCC(N)=O.[CH2-]C1OC(n2cnc3c(N)ncnc32)C(O)C1O.[Co] (some centres undefined)	none (no result: PNC inhibitor)
CC(Cc1ccccc1)C(=O)NCCc1c[nH]c2ccccc12 (centres undefined)	ALDH1A1 block inconclusive (no result: PNC inhibitor)
COc1ccccc1/C=C/C=N/n1c(-c2ccccc2)n[nH]c1=S	ALDH1A1 block 28µM (no result: PNC inhibitor, HPGD inh)
O=S(=O)(CCC(F)=C(F)F)c1nnnn1C1CCCCC1	none (no result: PNC inhibitor)
O=C(Cn1nnc2ccccc2c1=O)NCCc1ccc(F)cc1	none
O=C1OC2(c3ccc(O)cc3Oc3cc(O)ccc32)c2ccccc21	none (no result: PNC inhibitor)
O=C(COc1ccccc1[N+](=O)[O-])N1CCN(S(=O)(=O)c2ccccc2)CC1	none (no result: PNC inhibitor, HPGD inh)
COc1ccc(Cn2c(=O)[nH]c3cc(C(=O)NCCCN4CCCCC4)ccc3c2=O)cc1	none
O=C(NCCCN1CCOCC1)c1ccc(S(=O)(=O)N2CCOCC2)cc1	PNC inhibitor inconclusive
CCC1CCCCN1C(=O)Cn1nc([N+](=O)[O-])c(Cl)c1C (centres undefined)	none (no result: PNC inhibitor, HPGD inh)
Cc1ccc(NS(=O)(=O)c2cc(C(=O)O)ccc2Cl)cc1	none
O=C(Cn1ncc2c(=O)oc3ccccc3c21)NCc1cccnc1	none (no result: PNC inhibitor, HPGD inh)
O=C1C=C(N2CCCCC2)C2(CCCCC2)O1	ALDH1A1 block 10µM (no result: PNC inhibitor, HPGD inh)
O=C(N/N=C/c1ccccc1)c1ccc(N2CCOCC2)c([N+](=O)[O-])c1	ALDH1A1 block inconclusive
COc1ccc(-c2cc(C(=O)NCCCn3ccnc3)no2)cc1OC	none
O=C1NC(=S)S/C1=C\c1ccc(SCc2ccco2)o1	ALDH1A1 block 0.891µM, HPGD inh 7.08µM
CSc1nsc(N/N=C/c2ccc3c(c2)OCO3)c1C#N	none (no result: PNC inhibitor, HPGD inh)
COc1ccc2nc3c(c([Si](C)(C)C(C)(C)C)c2c1)Cn1c-3cccc1=O	ALDH1A1 block 22.4µM, HPGD inh inconclusive (no result: PNC inhibitor)
CN(c1ccccc1)S(=O)(=O)c1cccc(NS(=O)(=O)c2ccc(/C=C/C(=O)O)cc2)c1	none (no result: PNC inhibitor, HPGD inh)
S=C(NCc1ccccc1)NC1CCCCC1	none (no result: PNC inhibitor, HPGD inh)
Cc1c(NC(=O)CCCCCN2C(=O)c3ccccc3C2=O)c(=O)n(-c2ccccc2)n1C	none
CC1CCCC(NC(=O)c2cn(C)c3ccc(S(=O)(=O)N4CCCC4)cc3c2=O)C1C (centres undefined)	ALDH1A1 block 5.6µM
O=C1CCCC2=C1C(c1ccsc1)CC(=O)N2c1ccccc1F (centres undefined)	none (no result: PNC inhibitor, HPGD inh)
O=C(Nc1nnc(SCC(=O)N2CCOCC2)s1)c1ccccc1	PNC inhibitor -89.3, HPGD inh 31.6µM
CN(C)CCCN1C(=O)C(=O)/C(=C(/O)c2ccc(S(=O)(=O)N(C)C)cc2)C1c1ccncc1 (centres undefined)	ALDH1A1 block 25.1µM (no result: PNC inhibitor)
O=C(O)CCCCn1cnc2c(=S)nc[nH]c21	none (no result: PNC inhibitor)
CCOc1cc(CNc2nn[nH]n2)ccc1OCC(=O)NC(C)(C)C	none (no result: PNC inhibitor, HPGD inh)
COc1ccc(S(=O)(=O)N=Nc2c(O)[nH]c3ccccc23)cc1	ALDH1A1 block 25.1µM (no result: PNC inhibitor, HPGD inh)
